This is part of a sample that, as a whole, favours compounds with a hit. Of some 83,000 tested, about 20% had one in any assay.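 Single-dose data. Exposure time 48 hours. Values below 10 considered active.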 A number with no mark means an inactive call. Calls of active or inactive are those of the source.

The values that follow come from PubChem BioAssay (NCI).

Among the test systems are T-47D breast; BT-549 breast; MDA-MB-435 melanoma; SW-620 colon; MCF7 breast; HCT-116 colon; HCC-2998 colon.
Holding throughout (experiment): NCI-60 one-dose screen, 48 h (100 = growth as untreated, 0 = no growth, -100 = all killed)
Common to all, as to conditions: 10 µM unless noted

Regarding `CC(C)=CC[C@@H]1CC2(CC=C(C)C)C(=O)C(OC3(C(=O)c4ccccc4)C(=O)C4(CC=C(C)C)C[C@@H](CC=C(C)C)C(C)(C)C(CC=C(C)C)(C4=O)C3=O)(C(=O)c3ccccc3)C(=O)C(CC=C(C)C)(C2=O)C1(C)C` (stereo partly specified), the growth with T-47D breast is 1.58% (active); in the assay on BT-549 breast it was -2.41% (active); with MDA-MB-435 melanoma, 6.28% (active); in the assay on SW-620 colon, 9.62% (active); in the assay on MCF7 breast it was 2.12% (active); in the assay with HCT-116 colon, -33.4% (active). Further, in the assay with HCC-2998 colon, the growth is 10.7%.

Take `C=C(C)[C@@H]1CC[C@]2(C(=O)O)CC[C@]3(C)[C@H](CC[C@@H]4[C@@]5(C)C[C@@H](CC#Cc6ccc(C(C)=O)s6)[C@H](O)C(C)(C)[C@@H]5CC[C@]43C)[C@@H]12`: the growth is 51.5% in the assay with T-47D breast; 53.1% with BT-549 breast; 81.5% with MDA-MB-435 melanoma; 59.8% in the assay with SW-620 colon; 55% with MCF7 breast; 26% in the assay on HCT-116 colon. The growth in the assay with HCC-2998 colon was 62.9%.

For `CC(C)(C)[Si](C)(C)OC1[C@@H](O[Si](C)(C)C(C)(C)C)[C@@H](CNC(=O)NC(=O)NC(=O)CCl)O[C@H]1n1cnc2c(NC(=O)Nc3ccccc3)ncnc21` (stereo partly specified), the growth with T-47D breast was 77%; in the assay with BT-549 breast it was 71.7%; in the assay with MDA-MB-435 melanoma, 76.3%; in the assay on SW-620 colon it was 85.4%; in the assay with MCF7 breast it was 37.8%; in the assay with HCT-116 colon it was 17.6%. The growth in the assay with HCC-2998 colon is 75.5%.

Turning to `c1cc2c(cc1-c1cnc3nonc3n1)OCO2`, the growth was 57.7% in the assay on T-47D breast; 95.2% in the assay on BT-549 breast; 103% in the assay on MDA-MB-435 melanoma; 83% with SW-620 colon; 49.5% with MCF7 breast; 102% in the assay on HCT-116 colon. Further, the growth in the assay with HCC-2998 colon is 107%.

For `c1cn2cc(-c3ccc4ncn(C5CCCCC5)c4c3)nc(-c3ccc4c(c3)ncn4C3CCCCC3)c2n1`, the growth was -17.7% (active) in the assay with T-47D breast; -48.9% (active) in the assay on BT-549 breast; -73% (active) with MDA-MB-435 melanoma; -3.82% (active) with SW-620 colon; -3.78% (active) in the assay with MCF7 breast; -61.4% (active) with HCT-116 colon. Further, the growth in the assay on HCC-2998 colon is -93.4% (active).

`CCCCCCCCCCCCCC`: the growth was 101% with T-47D breast; 112% in the assay on BT-549 breast; 104% with MDA-MB-435 melanoma; 104% with SW-620 colon; 91.1% in the assay on MCF7 breast; 102% in the assay with HCT-116 colon. The growth in the assay with HCC-2998 colon is 97.8%.

In the case of `Cc1csc(N/N=C/c2ccncc2)n1`, the growth was 94% with T-47D breast; 105% in the assay with BT-549 breast; 104% in the assay with MDA-MB-435 melanoma; 103% with SW-620 colon; 87.1% in the assay on MCF7 breast; 97.6% with HCT-116 colon. For the same compound, the growth in the assay with HCC-2998 colon was 99.9%.

As to `COc1ccc2nc(C)cc(Sc3nc4ccccc4s3)c2c1`, the growth was 32.5% with T-47D breast; -11.8% (active) in the assay on BT-549 breast; 17.2% in the assay with MDA-MB-435 melanoma; 31.3% with SW-620 colon; 15.9% in the assay on MCF7 breast; 24.5% with HCT-116 colon. In addition, the growth in the assay on HCC-2998 colon is 73.8%.

As for `CCOC(=O)Nc1ccc2nc(N3CCCCCC3)sc2c1`, the growth in the assay on T-47D breast was 41.6%; in the assay on BT-549 breast, 65.7%; in the assay on MDA-MB-435 melanoma, 7.4% (active); with SW-620 colon it was 24.5%; in the assay on MCF7 breast it was 19.5%; in the assay on HCT-116 colon it was 27.9%. Besides, the growth in the assay with HCC-2998 colon is 50.3%.

With `Brc1ccsc1Br`, the growth was 95.4% in the assay with T-47D breast; 102% with BT-549 breast; 113% in the assay with MDA-MB-435 melanoma; 111% in the assay on SW-620 colon; 103% in the assay on MCF7 breast; 105% with HCT-116 colon. Moreover, the growth in the assay with HCC-2998 colon is 105%.

As for `CCCCCCCCCCCCCCCCCC1=NCCN1CCO`, the growth with T-47D breast is 95%; in the assay on BT-549 breast it was 91.5%; in the assay on MDA-MB-435 melanoma it was 101%; with SW-620 colon, 65.2%; with MCF7 breast, 74.3%; with HCT-116 colon, 65.1%. Further, in the assay on HCC-2998 colon, the growth was 61.3%.

`COc1ccc(-c2nc3c(c(-c4ccc(Cl)cc4)nn3-c3ccccc3)c(-c3ccc(O)cc3)c2C#N)cc1`: the growth in the assay with T-47D breast is 24.6%; with BT-549 breast, 54.4%; with MDA-MB-435 melanoma it was 44.3%; in the assay with SW-620 colon, 48.5%; in the assay on MCF7 breast it was 13.6%; with HCT-116 colon it was 12%. In the assay with HCC-2998 colon, the growth is 70.3%.

Turning to `Clc1ccc(C2=NN[C@H](c3cn(-c4ccccc4)nc3-c3ccccc3)C2)cc1`, the growth was 46.4% in the assay with T-47D breast; 92.7% in the assay with BT-549 breast; 47.3% in the assay with MDA-MB-435 melanoma; 48.7% in the assay on SW-620 colon; 66.2% in the assay on MCF7 breast; 0.0078% (active) with HCT-116 colon. Besides, the growth in the assay on HCC-2998 colon is 90.7%.

In the case of `c1coc(CNc2c3ccccc3nc3ccccc23)c1`, the growth in the assay with T-47D breast was 69.3%; with BT-549 breast, 97.4%; in the assay with MDA-MB-435 melanoma, 87.6%; in the assay with SW-620 colon it was 42.3%; with MCF7 breast, 21.3%; with HCT-116 colon it was 24.1%. In the assay on HCC-2998 colon, the growth is 68.9%.

With `O=C1OC(/C=C/c2ccccc2)=NC/1=C/c1ccccc1[N+](=O)[O-]`, the growth is 90.5% in the assay on T-47D breast; 89.8% in the assay with BT-549 breast; 108% in the assay on MDA-MB-435 melanoma; 103% in the assay with SW-620 colon; 90.7% in the assay with MCF7 breast; 104% in the assay with HCT-116 colon. Also, the growth with HCC-2998 colon is 104%.

With `COc1cc(CN(CCC(O)N2CCCC2=O)Cc2ccc3c(c2)OCO3)cc(OC)c1OC` (stereo unspecified), the growth was 96% with T-47D breast; 101% with BT-549 breast; 103% in the assay on MDA-MB-435 melanoma; 108% in the assay on SW-620 colon; 96.8% with MCF7 breast; 92.4% in the assay with HCT-116 colon. Besides, the growth with HCC-2998 colon was 113%.

Regarding `COc1cc(NCCC2CCCCN2)c2ncccc2c1OC` (stereo unspecified), the growth was 38% in the assay on T-47D breast; 91.6% with BT-549 breast; -62.6% (active) in the assay with MDA-MB-435 melanoma; 74.9% with SW-620 colon; 57.3% with MCF7 breast; 46.9% in the assay with HCT-116 colon. Also, the growth with HCC-2998 colon was 80.6%.

For the compound `COc1ccc(C2c3cccn3-c3ccccc3N2C(C)=O)cc1` (stereo unspecified), the growth with T-47D breast was 103%; in the assay on BT-549 breast, 95.4%; in the assay with MDA-MB-435 melanoma it was 57%; in the assay with SW-620 colon, 85.5%; in the assay with MCF7 breast, 116%; in the assay with HCT-116 colon, 97.8%. Moreover, the growth in the assay on HCC-2998 colon is 90.4%.
